According to PubChem BioAssay AID588590 (National Center for Advancing Translational Sciences (NCATS), 2011):
The whole screen tested about 390,000 compounds, of which about 4,000 (1%) were called active. Inconclusive results (about 7%) are left out. The sample as a whole holds a higher share of actives than the screen did. A number with no mark means an inactive call. The call rests on the fitted dose curve; in most records, active means well fitted inhibition curve with a large enough effect; inconclusive means small, poorly fitted or top-dose-only effect, or another doubt; inactive means no such curve, though single readings can be large or run the other way.

biological target: DNA polymerase iota (Homo sapiens) (UniProt Q9UNA4); assay: qHTS for Inhibitors of Polymerase Iota; conditions: Pol iota fluorescent replication assay, 10 min; series mostly up to 115 µM; activity, negative = inhibition: at the top concentration
Sequence (Q9UNA4 whole entry, looked up): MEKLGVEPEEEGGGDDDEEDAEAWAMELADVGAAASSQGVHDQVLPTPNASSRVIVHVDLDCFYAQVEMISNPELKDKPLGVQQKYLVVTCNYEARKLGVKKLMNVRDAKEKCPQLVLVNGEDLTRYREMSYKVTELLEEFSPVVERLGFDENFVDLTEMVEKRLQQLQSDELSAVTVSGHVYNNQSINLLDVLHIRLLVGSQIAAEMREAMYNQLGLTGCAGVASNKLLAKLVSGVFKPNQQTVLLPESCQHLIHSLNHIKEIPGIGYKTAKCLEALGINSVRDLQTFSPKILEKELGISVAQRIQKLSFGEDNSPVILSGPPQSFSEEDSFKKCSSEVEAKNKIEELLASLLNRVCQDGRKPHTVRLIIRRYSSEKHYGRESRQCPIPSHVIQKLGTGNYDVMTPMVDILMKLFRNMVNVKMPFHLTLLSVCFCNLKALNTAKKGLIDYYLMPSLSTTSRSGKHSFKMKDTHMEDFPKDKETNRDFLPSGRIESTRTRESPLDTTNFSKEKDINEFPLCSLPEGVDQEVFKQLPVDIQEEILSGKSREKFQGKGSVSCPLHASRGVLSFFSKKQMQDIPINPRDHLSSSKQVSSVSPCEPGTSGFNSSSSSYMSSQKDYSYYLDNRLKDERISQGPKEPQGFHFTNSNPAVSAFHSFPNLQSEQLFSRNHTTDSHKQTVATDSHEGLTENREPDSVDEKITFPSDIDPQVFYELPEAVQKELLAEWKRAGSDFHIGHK
How it was run: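 Fluorescent replication assay read twice, at 0 min and 10 min after adding 50 nM (final) substrate. Enzyme (10 nM) and compounds were first incubated 15 min at room temperature; enzyme-free buffer wells were negative controls.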
Potency means the concentration at half of the fitted maximal effect.

| SMILES | activity, negative = inhibition | Potency |
| --- | --- | --- |
| CCCCN(C)c1nnc(NC(=O)Nc2ccc(Br)c(C)c2)s1 | 59.7% |  |
| Cc1ccc(-c2ccc(CCC(=O)O)n2-c2ccc(C(N)=O)cc2)cc1 | 3.26% |  |
| CN(C)C(CNC(=O)CCCOc1ccccc1)c1ccco1 (stereo not drawn) | 33% |  |
| Cc1ccc(Cl)cc1NC(=O)/C(C#N)=C\c1cn(Cc2ccc(F)cc2)c2ccccc12 |  | 89.1 µM (active) |
| CCCCC(=O)Nc1nnc(S(=O)(=O)N(C)Cc2ccco2)s1 | -11% |  |
| O=C(COC(=O)c1ccccc1O)NCc1ccco1 |  | 35.5 µM (active) |
| CCOc1ccc(N(CC)S(=O)(=O)N2CCCC(C(=O)NCc3ccc(Cl)cc3)C2)cc1 (stereo not drawn) | 4.52% |  |
| COc1cc2nc(Cl)nc(NC3CC3)c2cc1OC | 17.8% |  |
| COC1=C(N2CCOCC2)C(=O)c2ccccc2C1=O |  | 14.1 µM (active) |
| Cc1ccc2c(=O)c(C(=O)c3cccc(Cl)c3)cn(CC(=O)NCc3ccccc3)c2n1 | -2.34% |  |
| Cc1ccc(NC(=O)CSc2nc3c(c(=O)[nH]2)CN(Cc2ccc4c(c2)OCO4)CC3)cc1C | 93.1% |  |
| COc1ccc(CNC(=O)COC(=O)c2ccc(C)c(S(=O)(=O)N3CCOCC3)c2)cc1OC | 33.4% |  |
| COc1cc(Cl)ccc1Nc1ncc(C(=O)N2CCN(c3ccccc3OC)CC2)c2ccccc12 | 25.4% |  |
| CSc1ccccc1-c1nnc(NC(=O)c2ccc3c(c2)OCCO3)o1 | -15.2% |  |
| Cc1csc[n+]1CCC1CCCCC1 | 42.3% |  |
| O=c1[nH]c(CN2CCN(S(=O)(=O)c3ccc4c(c3)OCCO4)CC2)nc2sc3c(c12)CCCC3 | 3.88% |  |
| O=C1NN(c2ccccc2)C(=O)/C1=C/c1ccc(-c2cccc(C(=O)O)c2)o1 |  | 8.91 µM (active) |
| Cc1oc2c(c1C(=O)N1CCOCC1)C(=O)c1ccccc1C2=O | -7.65% |  |
| COc1cccc(-c2nn(-c3ccccc3)cc2/C=C(\C#N)C(=O)NCCCn2ccnc2)c1 | 196% |  |
| O=c1/c(=C/c2ccc(CNS(=O)(=O)c3ccccc3)o2)sc2n1CCN=2 |  | 35.5 µM (active) |
| O=C(N/N=C/c1cccc(OC(=O)c2ccc([N+](=O)[O-])cc2)c1)c1cccnc1 | 148% |  |
| O=C(O)c1ccc2c(=O)n3c(nc2c1)/C(=C/c1ccc(Cl)c([N+](=O)[O-])c1)CC3 | 123% |  |
| CC(=O)c1cc(NC(=O)c2ccccc2)c(=O)oc1/C=C/N(C)C | 23.6% |  |
| O=C(Cc1ccccn1)c1ccc(O)cc1O | -3.24% |  |
| c1ccc(CSc2nnc(-c3ccco3)c(-c3ccco3)n2)cc1 |  | 7.94 µM (active) |

| SMILES | activity, negative = inhibition | Potency |
| --- | --- | --- |
| Cc1nnc(SCC2=C(C(=O)O)N3C(=O)C(NC(=O)Cn4nc(C)c(Cl)c4C)C3SC2)s1 (stereo not drawn) | -26.5% |  |
| O=C(N/N=C/c1ccco1)c1ccc(NC(=O)C2CC2)cc1 | -9.3% |  |
| COc1ccccc1-c1noc(CSc2nnc(-c3ccccc3)n2-c2ccc(C)c(C)c2)n1 | 13.3% |  |
| Cc1ccc(NC(=O)c2cc(S(=O)(=O)NCCC3=CCCCC3)ccc2F)cc1C | -3.59% |  |
| COc1ccc(CCNC(=O)c2c3c(nc4ccccc24)C(=O)N(C2CCCCC2)C3)cc1OC | 8.03% |  |
| COc1ccc(C)cc1NC(=O)COCc1cc(-c2cccs2)on1 | -5.82% |  |
| CN1CCOC1c1ccc(C2OCCN2C)cc1 (stereo not drawn) |  | 20 µM (active) |
| COc1ccc(-c2c(C)c3ccc(O)c(CN4CCN(C)CC4)c3oc2=O)cc1OC | -12.2% |  |
| CC1CCCN(c2nc3c(S(=O)(=O)c4ccc(C(C)C)cc4)nnn3c3ccsc23)C1 (stereo not drawn) | 28.7% |  |
| Cc1cccc(NC(=O)CSc2nc(-c3ccco3)cc(C(F)(F)F)n2)c1C | 15.3% |  |
| CCOc1ccc(Nc2oc(/C=C/c3ccc(F)cc3)nc2C#N)cc1 | -6.11% |  |
| O=C(Nc1ccc(OC(F)(F)F)cc1)C1CCCN(S(=O)(=O)c2ccc(Br)s2)C1 (stereo not drawn) | 22.4% |  |
| CC(CNC(=O)c1ccc(N)cc1)NC(=O)c1ccc(N)cc1 (stereo not drawn) | 34.8% |  |
| CN(Cc1ccccc1)c1ccc(/C=C/c2ccnc3ccccc23)cc1 | 0.933% |  |
| Cn1cccc1/C=C1\SC(=O)N(CC(=O)Nc2ccc(F)cc2)C1=O |  | 79.4 µM (active) |
| O=C(NCCCO)C(=O)Nc1c2c(nn1-c1ccccc1)CSC2 | 10.5% |  |
| CCN(CCCNC(=O)c1cc2cc3cc(OC)ccc3nc2s1)c1ccccc1 | 39.3% |  |
| Cc1cc(-c2n[nH]c(=S)n2-c2ccc(C)c(C)c2)no1 | -3.17% |  |
| Cc1ccccc1-c1nnc(SCC(=O)NCc2ccc3c(c2)OCO3)n1C | 15.5% |  |
| Cc1cccc(NC(=O)CSc2nc3c(oc4ccccc43)c(=O)n2-c2ccc(F)cc2)c1 | 33.5% |  |
| OCCNc1ncnc2oc(-c3ccco3)c(-c3ccco3)c12 |  | 12.6 µM (active) |
| O=[N+]([O-])c1ccc(COc2ccccc2CN2CCOCC2)cc1 | 35.4% |  |
| COCCCNC(=O)Cc1ccc(-n2c(C)nc3cccnc32)cc1 | -18.4% |  |
| Cc1ccc(-c2nn(-c3ccccc3)cc2/C=C/C(=O)Nc2cccc(S(N)(=O)=O)c2)cc1 | 6.92% |  |
| COc1cc(-c2n[nH]c(=S)n2Cc2ccccc2)cc(OC)c1OC | 45.3% |  |

| SMILES | activity, negative = inhibition | Potency |
| --- | --- | --- |
| CCN(CC)/[N+]([O-])=N/OCOC(=O)Cc1c(C)n(C(=O)c2ccc(Cl)cc2)c2ccc(OC)cc12 | 7.56% |  |
| C[N+]1(CC(=O)c2cccs2)CCOCC1 | 14.8% |  |
| COc1ccc(CCC(=O)OCC(=O)Nc2ccc(C)c(S(=O)(=O)N(C)C)c2)cc1 |  | 89.1 µM (active) |
| COc1ccc(-c2oc3ncnc(NCCCO)c3c2-c2ccc(OC)cc2)cc1 | 97.6% |  |
| CCc1nnc2c3ccccc3nc(N3CCN(c4ccc(C)cc4C)CC3)n12 | 37.9% |  |
| CC(C)c1ccc(NC(=O)Cn2nnc(C(=O)NCCc3ccccc3)c2N)cc1 |  | 79.4 µM (active) |
| CCOC(=O)CSC1=Nc2ccccc2C2=NC(CCC(=O)NCc3ccc(F)cc3)C(=O)N12 (stereo not drawn) | 0.348% |  |
| C=C(C)C(=O)Nc1cccc(C2=NOC3(C2)C[C@H](C(N)=O)N(C(=O)C(c2ccccc2)c2ccccc2)C3)c1 (stereo partly drawn) |  | 31.6 µM (active) |
| Cc1cc(C)c2nc(-c3ccco3)cc(C(=O)O)c2c1 |  | 11.2 µM (active) |
| Cc1ccc(C)c(NC(=S)NNC(=S)Nc2ccc(C(C)C)cc2)c1 | -14.7% |  |
| Cc1c(N=Nc2ccc(N(C)C)cc2)c(=O)n(-c2ccccc2)n1C | 7.1% |  |
| O=C(Nc1ccccc1C(F)(F)F)c1nc(S(=O)(=O)Cc2ccccc2F)ncc1Cl | -5.98% |  |
| COC(=O)c1cnc(N2CCN(c3ccccc3OC)CC2)c2ccccc12 | -17.2% |  |
| CCCc1cc(-c2n[nH]c(=S)n2CC)c2ccccc2n1 | 3.81% |  |
| O=C(NCCc1csc(-c2ccc(C(F)(F)F)cc2)n1)C(=O)Nc1ccc(F)c(Cl)c1 | 20.5% |  |
| CCOc1n[nH]c(-c2ccccc2)n1 | 23% |  |
| COc1ccc(-n2c(=O)c3sc4ccccc4c3n(CC(=O)Nc3cccc(C)c3)c2=O)cc1 | 10.2% |  |
| Cc1cc2nn(-c3ccc(Cl)cc3)nc2cc1NC(=O)C(C)C | -5.65% |  |
| CCOc1ccc(CNC(=O)C2CCCN(S(=O)(=O)N(CC)c3ccc(OCC)cc3)C2)cc1 (stereo not drawn) | -9.13% |  |
| CCOC(=O)N1CCc2c(sc3c2c(=O)n(-c2ccc(CC)cc2)c(=O)n3C)C1 | 35.1% |  |
| CC(C)(C)n1c(=O)[nH]c2c(c1=O)CCC2 | 4.41% |  |
| O=C(NCCS(=O)(=O)N1CCN(c2ccc(F)cc2)CC1)c1ccccc1Br | 34.6% |  |
| CON(C)S(=O)(=O)c1ccc2c(c1)NC(=O)C1CCCN21 (stereo not drawn) |  | 22.4 µM (active) |
| CCC(=O)N1CCc2cc(Br)cc(S(=O)(=O)CCC(=O)NCc3ccccc3OC)c21 | -18% |  |
| Cc1ccc(Cl)cc1NC(=O)Cc1ccc(-n2c(C)nc3cccnc32)cc1 | 16.1% |  |

| SMILES | activity, negative = inhibition | Potency |
| --- | --- | --- |
| C=CCn1c(SCC(=O)NCCCO)nc2sc3c(c2c1=O)CCC3 | 45.2% |  |
| Cc1ccc(OCC(=O)OCc2cc(=O)n3nc(C4CC4)sc3n2)cc1 |  | 89.1 µM (active) |
| CCOC(=O)C/C(C)=N\Nc1ccc([N+](=O)[O-])cc1[N+](=O)[O-] | -3.02% |  |
| O=C(NCC(=O)N1CCN(c2ccccc2O)CC1)c1ccc2ccccc2c1 |  | 89.1 µM (active) |
| CCCCCCCNc1ccc(/C=C/c2ccnc3ccccc23)cc1 | 34.6% |  |
| Cc1ccc(S(=O)(=O)N(CC(=O)NCc2ccco2)c2ccccc2C)cc1 | 42.4% |  |
| COc1cccc(C(=O)NC(=O)Nc2ccc(-c3cc(C(F)(F)F)nn3-c3ccccc3)cc2)c1 | -5.55% |  |
| Cc1ccc2nc(COc3cccc(NC(=O)c4cccc(Cl)c4)c3)cc(=O)n2c1 |  | 89.1 µM (active) |
| O=S(=O)(Nc1cccc2cccnc12)c1cccc2cccnc12 | 55.6% |  |
| CCOc1c(CNCc2ccc(C(=O)O)cc2)cccc1OC | -4.83% |  |
| CC(C)NC(=O)C1CCC(Cn2c(=O)c3sccc3n(Cc3ccc(F)cc3)c2=O)CC1 (stereo not drawn) | -3.5% |  |
| Cc1cccc(-n2ncc(C(=O)N3CCN(c4ccc(Cl)cc4)CC3)c2C2CCN(C(=O)OC(C)(C)C)CC2)c1 | 16.7% |  |
| O=C1CC(c2ccccc2)CC2=C1C(c1ccco1)n1nc(C(F)(F)F)nc1N2 (stereo not drawn) | 36.4% |  |
| CCOC(=O)N1CCC(N2Cc3cccc(C(=O)Nc4ccc(S(=O)(=O)N(CC)CC)cc4)c3C2=O)CC1 |  | 79.4 µM (active) |
| N#Cc1cccc(OC(=O)c2ccc3c(=O)n4c(nc3c2)CCC4)c1 |  | 20 µM (active) |
| Cc1ccccc1OCc1nc2c3cnn(-c4ccccc4F)c3ncn2n1 | 16% |  |
| CC(NC(=O)CCc1cn(Cc2ccccc2Cl)c2ccccc12)c1ccccc1 (stereo not drawn) | 6.58% |  |
| COc1ccc(C2CC(O)(c3ccccc3)Oc3cc(C)cc(C)c32)cc1 (stereo not drawn) | -9.41% |  |
| CCCN1CCN(CCCNC(=O)c2cnn(-c3ccc(C)cc3)c2-n2cccc2)CC1 | 15% |  |
| COc1cc2c(cc1OC)C(C(=O)Nc1cc(C)c(OC)c(C)c1)CC(=O)N2 (stereo not drawn) | 62.9% |  |
| N#Cc1ccsc1NC(=O)CN1CCCCC1 | 4.32% |  |
| COc1cc(NC(=O)CSc2nc3nc(C)c(Cc4ccc(C)cc4)c(C)n3n2)cc(OC)c1OC | 14.9% |  |
| COc1ccc2c(c1)C=C(C(=O)NCc1cc(Br)ccc1OC)CO2 | 24.9% |  |
